Shown are actives, neighbours in structure and some others; about 8% of the full set was active somewhere.
RORgamma inh: qHTS for inhibitors of ROR gamma transcriptional activity | Nuclear receptor ROR-gamma (Mus musculus), P51450 | 310,000 tested, 5.4% active | AID 2551, 2010 | Potency, µM (highest dose often 53.6 µM), most hits filed as inhibitors | Drosophila S2 Gal4-RORgamma UAS-luciferase reporter, 20 h; further: nearly all actives have a fitted effect of over 60% in size
Target sequence (P51450 whole entry, looked up, the tested form may be a part): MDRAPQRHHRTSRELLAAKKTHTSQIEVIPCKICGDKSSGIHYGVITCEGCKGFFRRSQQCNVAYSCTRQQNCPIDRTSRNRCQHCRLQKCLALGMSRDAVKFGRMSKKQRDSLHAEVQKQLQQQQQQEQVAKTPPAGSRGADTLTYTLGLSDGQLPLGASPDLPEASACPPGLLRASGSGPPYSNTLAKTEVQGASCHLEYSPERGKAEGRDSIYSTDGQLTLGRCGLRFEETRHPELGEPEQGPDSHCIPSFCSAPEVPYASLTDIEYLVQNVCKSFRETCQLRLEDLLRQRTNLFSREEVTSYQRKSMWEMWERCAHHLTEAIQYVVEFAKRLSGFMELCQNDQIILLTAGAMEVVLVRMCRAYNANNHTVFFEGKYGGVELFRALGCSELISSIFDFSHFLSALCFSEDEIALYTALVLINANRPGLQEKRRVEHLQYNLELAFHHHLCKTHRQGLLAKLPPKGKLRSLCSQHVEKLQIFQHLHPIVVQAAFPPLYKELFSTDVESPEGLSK
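Schneider cells (Drosophila), stable Gal4 DBD–ROR gamma + UAS-luc; 1 hr cmpd preincubation; Cu2+ induction 700 uM final; 20 hr ambient; luminescence.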
ELG1 repair inh: qHTS screen for small molecules that inhibit ELG1-dependent DNA repair in human embryonic kidney (HEK293T) cells expressing luciferase-tagged ELG1; HEK293T ELG1-luciferase reporter, luminescence, 16 h; DNA damage induced by 5-fluorouridine; AID 504467, 2011; 330,000 tested, 2.3% active; Potency, µM (titrated, usually from 46.1 µM), usual class: inhibitors; further: nearly all actives have a fitted effect of over 55% in size
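Overnight (16 hr) co-exposure of 2,000 cells/well to 5-fluorouridine and compound at 37 °C preceded detection. Luciferase was quantified via ONE-Glo luminescence; loss of signal denotes inhibition.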
Gal4-VP16 FLuc: VP16 counterscreen qHTS for inhibitors of ROR gamma transcriptional activity | Potency, µM (titrated, usually from 53.6 µM), most hits filed as inhibitors | AID 2546, 2010 | 310,000 tested, 3.5% active | Drosophila S2 Gal4-VP16 UAS-luciferase, luminescence, 20 h;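 further: Gal4-VP16 expression switched on by copper sulfate through the metallothionein promoter; nearly all actives have a fitted effect of over 50% in size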
TSHR antagonist: Antagonists of the Thyroid Stimulating Hormone Receptor: HTS campaign. Thyrotropin receptor (Homo sapiens), P16473. TSHR-expressing cells, TSH-stimulated cAMP HTRF, 2 h; active compounds read low. activity change, negative = inhibition, % at 11.5 µM. 330,000 tested, 0.2% active;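 active means activity change below a set negative limit, meaning inhibition stronger than a set level, cut at about -70% in these data; inconclusive means activity change between two set negative limits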
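Read-out is FRET at 665 nm (cryptate excitation 337 nm) from a cryptate-tagged anti-cAMP antibody, competed by cell cAMP against cAMP-d2. Compounds are tested on freshly harvested TSHR cells challenged with 4nM TSH (EC80) for 2 hours at 37 deg C.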
Coupling enz: qHTS Assay for Inhibitors of Fructose-1,6-bisphosphate Aldolase from Giardia Lamblia: Coupling assay counterscreen; activity change, negative = inhibition, % at 58.2 µM, hits read low; coupling enzyme system counterscreen, AmpLite Red fluorescence; 290,000 tested, 0.67% active; AID 2472, 2010; in the data active means activity change below about -30%
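First, compound is pin-transferred into glyceraldehyde-3-phosphate coupling-enzyme reagent at 57.5 uM final and held 10 min at RT. Next, substrate, coupling system and AmpLite Red are added. After 20 min RT, fluorescence (525/598 nm) is read.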
ELG1 FLuc counter: qHTS screen for small molecules that inhibit ELG1-dependent DNA repair: Hit Confirmation in Cell-Based Luciferin Assay; shares compounds with ELG1 repair inh; cell-free firefly luciferase luminescence counter-screen, ViewLux; Potency, µM (doses to about 46.1 µM), usual class: inhibitors; 350 tested, 3% active; AID 624247, 2012
ELG1-Luc inh: HTS assay for small molecules that inhibit ELG1-dependent DNA repair in human embryonic kidney (HEK293T) cells expressing luciferase-tagged ELG1: Hit Confirmation. shares compounds with ELG1 repair inh. HEK293T ELG1-luciferase levels, luminescence; cells co-treated with 5-fluorouridine. Potency, µM (doses to about 46.1 µM), usual class: inhibitors. 670 tested, 68% active; further: nearly all actives have a fitted effect of over 55% in size
ELG1 MMS Luc: inhibits ELG1-dependent repair under MMS stimulation in HEK293T cells | shares compounds with ELG1 repair inh | Potency, µM (series often up to 46.1 µM), hits mostly inhibitors | 670 tested, 53% active | HEK293T luciferase-tagged ELG1 level, MMS stimulated; further: nearly all actives have a fitted effect of over 60% in size
ELG1 5-FU: qHTS screen for small molecules that inhibit ELG1-dependent DNA repair: Hit Confirmation with 5FU Viability | AID 624250, 2012 | Potency, µM (series often up to 46.1 µM), hits mostly cytotoxic | shares compounds with ELG1 repair inh | cell viability with 5-FU, ELG1-dependent repair | 670 tested, under 10 active;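 further: ELG1-luc HEK293T cells cotreated with 5-fluorouridine at 10 µM final; viability measured 16 h after compound addition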
ELG1 MMS viab: qHTS screen for small molecules that inhibit ELG1-dependent DNA repair: Hit Confirmation with MMS Viability; Cell viability with MMS, ELG1-dependent DNA repair; 670 tested, 33% active; AID 624251, 2012; Potency, µM (doses to about 46.1 µM), hits mostly cytotoxic; shares compounds with ELG1 repair inh;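 further: ELG1-luc HEK293T cells co-treated with 10 µM MMS; viability read 16 h after compound addition; nearly all actives have a fitted effect of over 60% in size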
Cell viab unstim: qHTS screen for small molecules that inhibit ELG1-dependent DNA repair: Hit Confirmation with Unstimulated Viability Assay. shares compounds with ELG1 repair inh. cell viability counter-screen, unstimulated, luminescence. Potency, µM (series often up to 45.9 µM), hits mostly cytotoxic. 900 tested, 8% active. AID 624252, 2012;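 further: compound exposure lasted 16 hours before reading; nearly all actives have a fitted effect of over 55% in size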
FLuc biochem: qHTS screen for small molecules that inhibit ELG1-dependent DNA repair: Hit Confirmation in Biochemical Luciferin Assay; Potency, µM (top dose mostly 57.5 µM), most hits filed as inhibitors; 350 tested, 10% active; purified firefly luciferase, luminescence counter-screen; shares compounds with ELG1 repair inh
Hits are given with their value; [ ] = dose if it differs, or a comment. Unless noted, the call rests on the fitted dose curve; in most records, active means well fitted curve in the direction sought with a large enough effect; inconclusive means small, poorly fitted or top-dose-only effect, or another doubt; inactive means no such curve, though single readings can be large; an effect the other way counts as inactive or inconclusive.

How did CC(C)=CCCC(C)CN1CCC(n2nccc2NC(=O)C2CCCC2)CC1 (stereo unspecified) do in these assays?
RORgamma inh: inactive; ELG1 repair inh: inactive; Gal4-VP16 FLuc: inactive; TSHR antagonist: inactive; Coupling enz: inactive

What do the screens show for `COc1cccc(NC(=O)COC(=O)c2sccc2C)c1`?
ELG1 repair inh: inconclusive; TSHR antagonist: inactive; Cell viab unstim: inactive

What do the screens show for `O=C(CSc1nnc(NC(=O)C2CC2)s1)NCc1ccc(F)cc1`?
RORgamma inh: inactive; ELG1 repair inh: inactive; Gal4-VP16 FLuc: inactive; TSHR antagonist: inactive

What do the screens show for `COCCCNc1nc2cc(OC)c(OC)cc2c2nc(-c3ccccc3)nn12`?
RORgamma inh: inactive; ELG1 repair inh: 4.11µM; Gal4-VP16 FLuc: inactive; TSHR antagonist: inactive; Coupling enz: inactive; ELG1-Luc inh: 2.23µM; ELG1 MMS Luc: inconclusive; ELG1 5-FU: inconclusive; ELG1 MMS viab: inactive; Cell viab unstim: inconclusive

What do the screens show for `COc1cccc(-c2nc(-c3ccc4c(c3)-c3ccccc3S4(=O)=O)c(-c3ccccc3)[nH]2)c1OC`?
RORgamma inh: inconclusive; ELG1 repair inh: 2.59µM; Gal4-VP16 FLuc: inactive; TSHR antagonist: inactive; Coupling enz: inactive; ELG1-Luc inh: 3.53µM; ELG1 MMS Luc: inactive; ELG1 5-FU: inconclusive; ELG1 MMS viab: inconclusive; Cell viab unstim: inactive

Results for CC(C)NC(=O)N1CC2(CCN(C(=O)c3cc(C(F)(F)F)cc(C(F)(F)F)c3)CC2)C1 ?
RORgamma inh: inactive; Gal4-VP16 FLuc: inactive; Coupling enz: inactive

Results for Fc1ccc(Nc2nc(-c3ccncc3)nc3ccccc23)cc1F ?
RORgamma inh: inactive; ELG1 repair inh: 1.84µM; Gal4-VP16 FLuc: inactive; TSHR antagonist: inactive; Coupling enz: inactive; ELG1 FLuc counter: inactive; ELG1-Luc inh: 1.41µM; ELG1 MMS Luc: inconclusive; ELG1 5-FU: inconclusive; ELG1 MMS viab: inactive; Cell viab unstim: inconclusive; FLuc biochem: inactive

Results for Cc1ccc(NC(=O)Cn2cnc3ccccc32)cc1C ?
RORgamma inh: inconclusive; ELG1 repair inh: 4.61µM; Gal4-VP16 FLuc: inconclusive; TSHR antagonist: inactive; Coupling enz: inactive; ELG1-Luc inh: inactive; ELG1 MMS Luc: inconclusive; ELG1 5-FU: inactive; ELG1 MMS viab: inconclusive; Cell viab unstim: inconclusive

Results for O=C(CS(=O)(=O)c1ccccc1)Nc1nnc(-c2cccs2)o1 ?
ELG1 repair inh: inactive; TSHR antagonist: inactive

Results for Cc1occc1C(=O)N1CCC2(CCCN(Cc3ccc(F)c(F)c3)C2)C1 (stereo unspecified) ?
RORgamma inh: inactive; ELG1 repair inh: inactive; Gal4-VP16 FLuc: inactive; TSHR antagonist: inactive; Coupling enz: inactive

What do the screens show for `CS[C@@H]1SC[C@H]2C(=O)N(C)C(C(C)C)C(=O)OC[C@@H](NC(=O)c3cnc4ccccc4n3)C(=O)N[C@@H](C)C(=O)N(C)[C@H]1C(=O)N(C)C(C(C)C)C(=O)OC[C@@H](NC(=O)c1cnc3ccccc3n1)C(=O)N[C@@H](C)C(=O)N2C` (stereo partly specified)?
RORgamma inh: 0.0398µM; Gal4-VP16 FLuc: inactive; Coupling enz: inactive; ELG1 FLuc counter: inconclusive; ELG1-Luc inh: 0.141µM; ELG1 MMS Luc: 0.0561µM; ELG1 5-FU: inactive; ELG1 MMS viab: 0.199µM; Cell viab unstim: inactive; FLuc biochem: inactive

Results for O=C(N/N=C/c1ccc(Cl)cc1Cl)c1cccc(N2CCCC2=O)c1 ?
RORgamma inh: inactive; ELG1 repair inh: inactive; Gal4-VP16 FLuc: inactive; TSHR antagonist: inactive; Coupling enz: inactive

How did C[C@H](CO)N1C[C@H](C)[C@@H](CN(C)C(=O)Nc2ccc(C(F)(F)F)cc2)Oc2c(NC(=O)Cc3ccccc3)cccc2C1=O do in these assays?
ELG1 repair inh: inconclusive; TSHR antagonist: inactive; ELG1-Luc inh: 2.5µM; ELG1 MMS Luc: inactive; ELG1 5-FU: inconclusive; ELG1 MMS viab: inactive; Cell viab unstim: inactive

Results for CC(=O)N1C(=O)C2(C(C#N)=C(N)Oc3c2c(C)nn3-c2ccccc2)c2ccccc21 (stereo unspecified) ?
RORgamma inh: inactive; ELG1 repair inh: inactive; Gal4-VP16 FLuc: inactive; TSHR antagonist: inactive; Coupling enz: inactive

How did CCCCc1ccc(S(=O)(=O)NC2CCS(=O)(=O)C2)cc1 (stereo unspecified) do in these assays?
RORgamma inh: inconclusive; ELG1 repair inh: 3.66µM; Gal4-VP16 FLuc: inconclusive; TSHR antagonist: inactive; Coupling enz: inactive; ELG1-Luc inh: inactive; ELG1 MMS Luc: 11.2µM; ELG1 5-FU: inactive; ELG1 MMS viab: 11.2µM; Cell viab unstim: inactive

Assay outcomes from PubChem BioAssay.
